ALOX12 inhib – inhibitors of human 12-lipoxygenase (ALOX12). P18054. purified 12-hLO, xylenol orange hydroperoxide absorbance. Potency, µM (highest dose often 57.1 µM), for the others: at the highest dose activity change, negative = inhibition, hits mostly inhibitors. 150,000 tested, 0.12% active; note: potency is the fitted concentration of half-maximal effect; nearly all actives have a fitted effect of over 55% in size
Target sequence (P18054 whole entry, looked up): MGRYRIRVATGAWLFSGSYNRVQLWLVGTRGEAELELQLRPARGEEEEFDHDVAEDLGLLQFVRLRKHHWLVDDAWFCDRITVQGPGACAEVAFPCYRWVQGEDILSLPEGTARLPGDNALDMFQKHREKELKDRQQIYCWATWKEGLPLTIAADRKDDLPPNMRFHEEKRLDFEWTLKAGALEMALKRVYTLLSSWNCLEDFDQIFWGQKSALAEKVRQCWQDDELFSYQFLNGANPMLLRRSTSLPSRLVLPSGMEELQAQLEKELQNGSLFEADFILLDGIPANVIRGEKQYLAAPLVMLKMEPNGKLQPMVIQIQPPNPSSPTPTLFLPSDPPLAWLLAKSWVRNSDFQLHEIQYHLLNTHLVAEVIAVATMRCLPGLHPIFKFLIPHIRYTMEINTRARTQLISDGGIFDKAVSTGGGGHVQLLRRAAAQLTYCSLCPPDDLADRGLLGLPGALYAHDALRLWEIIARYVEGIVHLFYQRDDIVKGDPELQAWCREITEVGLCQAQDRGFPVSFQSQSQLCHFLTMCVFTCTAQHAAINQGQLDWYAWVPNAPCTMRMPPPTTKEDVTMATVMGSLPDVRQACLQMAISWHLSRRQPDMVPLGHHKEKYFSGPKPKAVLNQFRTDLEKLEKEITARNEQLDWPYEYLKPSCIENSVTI
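Purified human 12hLO (150 nM), preincubated 15 min with compound, then 40 uM arachidonic acid for 30 min, room temperature, Hepes pH 7.0 with 0.01% Triton X-100. Hydroperoxide detected by ferrous iron/xylenol orange; 573/405 nm absorbance ratio gives reaction progress.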
IMPase Li cell – cell-permeable IMPase inhibitors with lithium potentiation | 210,000 tested, 0.35% active | AID 1457 | Potency, µM (highest dose often 59.4 µM), for the others: top-dose activity, negative = IMPase inhibition, usual class: inhibitors | CHO-M1 cells, IP1 TR-FRET (IP-One), carbachol + lithium;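 note: IP1 builds up when IMPase is blocked and the TR-FRET signal falls; potency is the fitted concentration of half-maximal effect; plate controls were basal vehicle for no effect and high inhibitor control for full effect; nearly all actives have a fitted effect of over 50% in size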
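Steps: plate 2000 CHO-M1 cells per well and culture 16–30 h; add compound and lithium; incubate 30 min, 37C; add d2-IP1 tracer and Eu cryptate anti-IP1 antibody in lysis buffer; read after 10 min at room temperature.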
NPSR antagonist – blocks cAMP signaling of the human neuropeptide S receptor | Q6W5P4 | CHO-NPSR cells, cAMP TR-FRET, antagonist mode | Potency, µM (doses to about 38.3 µM), for inactives: at the top dose activity change, negative = inhibition, actives largely listed as inhibitors | 220,000 tested, 1% active | AID 1461; note: potency is the fitted concentration of half-maximal effect; nearly all actives have a fitted effect of over 50% in size
HPGD inh – HPGD (human) dehydrogenase inhibition | P15428 | purified HPGD, NADH fluorescence kinetic, PGE2 substrate | Potency, µM, without a hit: at the top dose activity change, negative = inhibition, usual class: inhibitors | 150,000 tested, 4.3% active; active = well fitted inhibition curve with a large enough effect, not every such curve was filed as active; inconclusive = small, poorly fitted or top-dose-only effect, or another doubt; inactive = no such curve, though single readings can be large or run the other way; note: potency is the fitted concentration of half-maximal effect
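NADH formation kinetics: reaction with 30 uM PGE2 and 1 mM NAD+ (final), 20 nM enzyme, Tris-HCl pH 8 with Tween 20, after 15 min compound preincubation at room temperature. Fluorescence change, last versus first of five reads.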
ALDH1A1 inh – ALDH1A1 (human) enzyme inhibition. P00352. Purified ALDH1A1, NADH fluorescence, propionaldehyde substrate. Potency, µM (doses to about 75.3 µM), for inactives: top-dose activity, negative = inhibition, usual class: inhibitors. 220,000 tested, 7.3% active. AID 1030; active = well fitted inhibition curve with a large enough effect, not every such curve was filed as active; inconclusive = small, poorly fitted or top-dose-only effect, or another doubt; inactive = no such curve, though single readings can be large or run the other way;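 note: potency is the fitted concentration of half-maximal effect; plate controls were no enzyme wells and a reference inhibitor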
IMPase inh – IMPase inhibition in cells; inhibition (IP1 accumulation), % at 46.1 µM; AID 901; CHO-M1 cells, IP1 accumulation, HTRF TR-FRET ratio; 120,000 tested, under 10 active; active = well fitted curve in the direction sought with a large enough effect in the signal ratio, not every such curve was filed as active; inconclusive = small, poorly fitted or top-dose-only effect, or a change in a side signal; inactive = no such curve, though single readings can be large or run the other way; the % refers to the signal ratio;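 note: cells stimulated with carbachol in lithium chloride buffer; plate controls were DMSO basal wells for no effect and reference inhibitor wells for full effect; higher means more IMPase inhibition seen as more IP1 and lower FRET ratio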
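Carbachol-driven Gq signalling in CHO-M1 cells (2000/well) generates IP1. Compounds that block IMPase raise IP1 and so reduce the FRET signal from Eu-anti-IP1 and d2-IP1 after a 10 min room-temperature lysis.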
Starred values were filed as active, the others as inactive; u = inconclusive; x = not tested or not shown; [ ] = remark or other dose. Compounds with a hit are over-represented: about 8.9% of the library has one in this group of screens. Unless noted, calls come from the whole dose curve; as a rule, active = well fitted curve in the direction sought with a large enough effect; inconclusive = small, poorly fitted or top-dose-only effect, or another doubt; inactive = no such curve, though single readings can be large; an effect the other way counts as inactive or inconclusive. Unless noted, % is set by controls: 0 for no effect and ±100 for the full control effect.

SMILES	ALOX12 inhib	IMPase Li cell	NPSR antagonist	HPGD inh	ALDH1A1 inh	IMPase inh
Cc1cc(C)c2nc(NC(=O)C3CC(=O)N(Cc4ccco4)C3)sc2c1 (centres undefined)	x	4%	-12%	x	u	x
O=c1cc(-c2cccc(O)c2)oc2ccc(O)cc12	-9%	39%	x	7.1µM*	u	x
Cc1ccc2[nH]c(=O)c(CN(Cc3cccs3)Cc3nnnn3Cc3ccccc3)cc2c1	-4%	13%[38.3 µM]	u	u	14µM*	5
CCOC(=O)c1nnc(-c2ccccc2)[nH]c1=O	x	11%	0%	x	8%	x
CCNC(=S)Nc1ccc(Cl)cc1	4%	-5%	14%	0%	2%	x
c1ccc2c(COn3nnc4ccccc43)cccc2c1	-2%	28%[38.3 µM]	-26%[46.1 µM]	u	-64%	10
O=C(Nc1ccc(N2CCOCC2)cc1)c1cccnc1	1%	22%	-15%[46.1 µM]	-16%	2%	17
O=C1c2ccccc2CN1CCNC(=S)NC1CCCCC1	x	-11%	-4%	x	5%	x
CC(=O)Nc1ccc(NS(C)(=O)=O)cc1	-2%	14%[38.3 µM]	-1%[46.1 µM]	-5%	10%	1
CC(=O)C1C(=O)C=C(c2ccco2)CC1c1ccccc1 (centres undefined)	-21%	21%[38.3 µM]	-23%[46.1 µM]	-26%	25µM*	u
CCOC(=O)c1sc(NC(=O)c2ccncc2)c(C#N)c1C	-7%	1%	5%	14µM*	3.2µM*	x
O=C(NC1CC1)c1ccc2c(c1)ncn2C1CCCC1	1%	-2%[38.3 µM]	-2%[46.1 µM]	14µM*	u	3
Cc1cnc(CNc2ccnc(-c3ccc(C(=O)N(C)C)cc3)n2)cn1	4%	1%	x	5.6µM*	-6%	x
COc1ccc(N2COC3c4cccc5cccc(c45)C32)cc1 (centres undefined)	-10%	14%	-11%[46.1 µM]	-20%	19µM*	7
CCOC(=O)N1CCN(C(=O)c2ccc3c(=O)n(-c4ccc(OC)cc4OC)c(=S)[nH]c3c2)CC1	0%	-3%[38.3 µM]	8%[46.1 µM]	-11%	-8%	5
O=C(CCN1CCOCC1)c1ccc2c(c1)OCCO2	-3%	1%	14%[46.1 µM]	-25%	0.45µM*	-6
COc1ccc(C/C(N)=N/OC(C)=O)cc1OC	4%	1%	8%	0%	10%	x
Cn1c(-c2ccc(F)cc2)cnc1NCc1ccc(F)cc1	u	10%[38.3 µM]	-7%[46.1 µM]	u	u	3
O=C(NN=C1C2CC3CC(C2)CC1C3)c1cccs1	7%	4%[38.3 µM]	18%[46.1 µM]	-8%	20µM*	1
O=c1c2oc3ccccc3c2[nH]c(=S)n1-c1ccccc1	-5%	8.9µM*	-30%	-15%	7.9µM*	u
COc1cc(/C=N/N2C(=O)c3ccccc3C2=O)ccc1O	-1%	-3%	4%	-14%	u	x
CC1(C)CC(=O)C(C=NCc2ccc3c(c2)OCO3)=C(O)C1	0%	7%[38.3 µM]	-8%[46.1 µM]	-20%	-7%	10
O=C(C1CCN(C2CC(=O)N(c3ccc(Cl)cc3)C2=O)CC1)N1CCOCC1 (centres undefined)	0%	34%[38.3 µM]	1%[46.1 µM]	-9%	13µM*	3
Cc1ccc(C)c(NC(=S)/C(=C(\[O-])c2ccc(OC(F)F)cc2)[n+]2ccccc2)c1	x	-2%	1%	x	u	x
Cc1cc(C(=O)CSC(C)c2nc3ccccc3c(=O)[nH]2)c(C)n1C (centres undefined)	-7%	-6%[38.3 µM]	-12%[46.1 µM]	-15%	15%	2
SMILES	ALOX12 inhib	IMPase Li cell	NPSR antagonist	HPGD inh	ALDH1A1 inh	IMPase inh
O=C(CCl)NC1CCCc2ccccc21 (centres undefined)	x	1%	0%	x	3.2µM*	x
CCC1(C)Cc2c(sc3nc(NN)n(C)c(=O)c23)CO1 (centres undefined)	-13%	3%[38.3 µM]	-5%[46.1 µM]	u	u	2
Cc1nn(-c2ccccc2)c(N)c1N=Nc1ccccc1	-24%	0%	-34%	20µM*	u	x
Cc1ccc(C(=O)CSC2=C(C#N)C(c3ccco3)C3=C(CCCC3=O)N2)cc1 (centres undefined)	-11%	14%[38.3 µM]	-23%[46.1 µM]	-16%	u	8
Cc1nn(C)c(N)c1[N+](=O)[O-]	x	x	-8%	x	-2%	x
C=CCNC(=O)C1CCC(C(=O)NCC=C)CC1 (centres undefined)	x	7%	17%	x	13%	x
[O-]/[N+](=C\c1cccc(Br)c1)c1ccccc1	x	4%	7%	x	0.32µM*	x
CC1(C)[C@@H](O)CC[C@]2(C)C3C(=O)C=C4C5C[C@@](C)(C(=O)O)CC[C@]5(C)CC[C@@]4(C)[C@]3(C)CC[C@@H]12 (some centres undefined)	1%	2%	x	-1%	0%	2
CC(=O)C(C(C)=O)C1(O)C(=O)c2ccccc2C1=O	u	5%	27%	7%	1.6µM*	x
COc1ccc(-n2c(CCc3ccccc3)n[nH]c2=S)cc1	x	8%	-24%	x	-15%	x
CCCNC(=S)N1CCN(C(c2ccccc2)c2ccccc2)CC1	3%	13%	-29%	-11%	u	x
CCc1ccc(C(=O)CC2(O)C(=O)N(Cc3ccc(C)cc3)c3ccccc32)cc1 (centres undefined)	x	x	x	x	x	4
COC(=O)C(NS(=O)(=O)c1ccccc1Cl)c1ccccc1 (centres undefined)	x	0%	2%	x	5%	x
COc1ccccc1NS(=O)(=O)c1cc(N)ccc1N1CCCCC1	x	-3%	-9%	x	3.2µM*	x
CCC(C)C(=O)N1c2ccccc2C(=C2SC(C(=O)OC)=C(C(=O)OC)S2)C(=S)C1(C)C (centres undefined)	2%	20%	10µM*	-18%	-7%	15
O=[N+]([O-])c1ccc(N2CCCCC2)nc1N1CCCCC1	x	x	36%	x	0.32µM*	x
COc1ccc(C(O)CNc2ccc(C)cc2)cc1 (centres undefined)	-2%	-34%[38.3 µM]	0%[46.1 µM]	-11%	20µM*	3
Cc1cccc(CS(=O)(=O)Cc2ccc(C(=O)NCc3ccco3)o2)c1	2%	6%[38.3 µM]	-11%[46.1 µM]	-6%	u	-1
COc1cc(C2N(c3ccccn3)C(=O)C3CCCN32)cc(OC)c1OC (centres undefined)	-4%	x	-8%[46.1 µM]	x	22µM*	0
